# Assay outcomes: PubChem BioAssay, National Center for Advancing Translational Sciences (NCATS)
# HepG2 tox = kills HepG2 cells in TGF-b inhibitor counter-screen; HepG2 CAGA-GFP viability, ATP luminescence, 18 h; Potency, µM (titrated, usually from 46.1 µM), usual class: cytotoxic; 410,000 compounds, 0.76% hits
#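 HepG2 CAGA-GFP cells (1000/well, DMEM with 1% FBS) received compound, then TGF-beta at 500 pg/mL final, and were incubated 18 hours at 37 degrees C. Viability was read by CellTiter-Glo luminescence. Media-only wells were set as complete cell-killing and DMSO as no toxicity.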
# TDP1 inh = TDP1 (human) enzyme inhibition | 350,000 compounds, 0.28% hits | recombinant TDP1, AlphaScreen DNA substrate cleavage | Potency, µM (doses to about 130 µM), usual class: inhibitors | AID 485290 | Q9NUW8; further: nearly all actives have a fitted effect of over 40% in size
# Target sequence (Q9NUW8 whole entry, looked up): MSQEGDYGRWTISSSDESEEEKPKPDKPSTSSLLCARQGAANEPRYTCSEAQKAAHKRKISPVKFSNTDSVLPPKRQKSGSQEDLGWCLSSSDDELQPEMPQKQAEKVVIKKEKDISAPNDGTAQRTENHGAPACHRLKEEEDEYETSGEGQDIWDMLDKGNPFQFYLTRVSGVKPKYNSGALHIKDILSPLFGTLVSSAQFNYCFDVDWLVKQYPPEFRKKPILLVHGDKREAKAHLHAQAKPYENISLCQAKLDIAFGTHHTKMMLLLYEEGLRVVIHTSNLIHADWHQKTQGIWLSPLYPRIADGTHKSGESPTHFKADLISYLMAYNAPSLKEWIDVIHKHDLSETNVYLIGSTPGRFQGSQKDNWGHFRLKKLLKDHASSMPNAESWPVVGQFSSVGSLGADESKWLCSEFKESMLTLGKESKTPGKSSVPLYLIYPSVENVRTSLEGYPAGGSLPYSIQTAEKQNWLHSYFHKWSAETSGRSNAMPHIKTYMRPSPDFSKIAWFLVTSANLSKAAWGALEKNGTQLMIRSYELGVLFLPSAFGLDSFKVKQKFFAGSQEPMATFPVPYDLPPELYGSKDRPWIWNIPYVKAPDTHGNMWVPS
#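 AlphaScreen read-out: signal falls as enzyme removes the 3' tyrosine-FITC from a 5'-biotinylated DNA oligo (15 nM, 5 min, RT). Enzyme was E. coli-made recombinant Tdp1 at 1 nM, exposed to compound for 15 min beforehand; beads 10 ug/ml, 10 min.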
# IL1B secr inh = blocks inflammasome-driven IL-1 beta release. THP-1 LPS/ATP IL-1B secretion, AlphaLISA, 16 h; stronger effect = lower value. activity change, % at 57.5 µM. 360,000 compounds, 4.7% hits. AID 743279; in the data active means activity change below about -50%; inconclusive means mostly about -30% to -49%
#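 THP-1 cells pretreated 1 hr with compounds (up to 57.5 uM final), then stimulated with LPS (250 ng/mL final) plus ATP (1.25 mM final); secreted IL-1B measured by AlphaLISA after 16 hr, decreased signal indicating inhibition.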
# DT40 TDP1 CPT = DT40-hTDP1 cell growth loss with CPT; chicken DT40 Tdp1-/-;hTDP1 cells + 20 nM CPT, ATP luminescence, 48 h; Potency, µM (top dose mostly 46.2 µM), actives largely listed as inhibitors; 420,000 compounds, 12% hits; AID 686979; further: nearly all actives have a fitted effect of over 55% in size
#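 Chicken DT40 Tdp1-/- cells complemented with human TDP1, 400 cells/well, exposed to compounds plus 20 nM camptothecin for at least 48 h at 37 C; viability read as ATP content by CellTiter-Glo luminescence.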
# DT40 TDP1 no CPT = qHTS for Inhibitors of human tyrosyl-DNA phosphodiesterase 1 (TDP1): qHTS in cells in absence of CPT; 420,000 compounds, 15% hits; AID 686978, 2013; DT40 Tdp1-/- hTDP1 cells, no CPT, ATP luminescence, 48 h; Potency, µM (highest dose often 46.2 µM), hits mostly inhibitors; further: nearly all actives have a fitted effect of over 55% in size
#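 Growth of hTDP1-complemented DT40 Tdp1-knockout cells is measured by ATP luminescence after at least 48 hr compound exposure at 37 °C, with DMSO substituting for the 20 nM CPT used in the parallel screen.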
# TGFb inhibitor = inhibitors of TGF-b signaling. HepG2 CAGA-GFP TGF-b/SMAD3 reporter, GFP fluorescence, 18 h; TGF-beta stimulated, 500 pg/mL final. Potency, µM (titrated, usually from 46.1 µM), most hits filed as inhibitors. 410,000 compounds, 1.2% hits. AID 588855; further: nearly all actives have a fitted effect of over 65% in size
#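 HEPG2 CAGA-GFP reporter cells (1000/well, DMEM with 1% FBS) received compounds, then recombinant TGF-beta at 500 pg/mL final for 18 hours at 37 degrees C. Per-cell GFP summed per well was normalised to unstimulated and stimulated DMSO controls before curve fitting.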
# Numbers stand for hits; – = inactive; ? = inconclusive; · = no result given; ! = a repeat was not active; [ ] = dose if it differs, or a comment. Sampled rows, rich in hits. Any-hit rate of the full collection: about 19%. Unless noted, the call rests on the fitted dose curve; in most records, active means well fitted curve in the direction sought with a large enough effect; inconclusive means small, poorly fitted or top-dose-only effect, or another doubt; inactive means no such curve, though single readings can be large; an effect the other way counts as inactive or inconclusive.
SMILES,HepG2 tox,TDP1 inh,IL1B secr inh,DT40 TDP1 CPT,DT40 TDP1 no CPT,TGFb inhibitor
COc1ccc(C(=O)Nc2ccc(-n3nncc3-c3ccc(OC)c(OC)c3)cc2)cc1,–,–,·,21µM,21µM,?
O=C(Nc1nnc(Cc2ccccc2)s1)C1CCN(C(=O)c2cccs2)CC1,–,·,·,?,?,–
C(=Cc1c[nH]c2ccccc12)c1ccc2ccccc2n1,–,·,–,?,?,–
N#C/C(=C\c1ccccc1)C(=O)N(c1ccccn1)C1CCCCC1,–,–,-97.5,?,18.4µM,?
CC1(C)Cc2c(sc(NC(=O)c3ccc4ncsc4c3)c2C(N)=O)C(C)(C)N1,–,–,-215.4,?,?,?
O=[N+]([O-])c1cccc(-c2nnc3cccc(Cl)n23)c1,–,·,–,–,–,–
O=C(CN1CCN(Cc2ccc(F)cc2)C1=O)NC1CCCC1,–,–,–,–,–,–
CC1CCN(S(=O)(=O)c2ccc3c(c2)N(CC(=O)NCCN(C)C)C(=O)CO3)CC1,–,–,·,·,·,–
CCC(Sc1nc(C)cc(C)n1)C(=O)NC1=NN=C(c2ccc(C)cc2)CS1 (centres undefined),–,–,–,?,?,?
CC1(C)CCCC(C)(C)N1CC(O)COCCOc1ccc(Br)cc1 (centres undefined),–,–,–,?,16µM,–
COc1ccc(C(C(=O)NC2CCCC2)N(Cc2cccnc2)C(=O)c2snc(C(N)=O)c2N)cc1 (centres undefined),–,–,–,–,–,–
Nc1ccccc1SC1CC(=O)N(c2ccc(Cl)c(Cl)c2)C1=O (centres undefined),–,–,?,25.9µM,13µM,?
COc1ccc(C(=O)NCc2ccc3c(c2)CCN3C(=O)c2cccc(C)c2)cc1OC,–,–,·,–,–,–
Cn1c(=O)c(C(=O)NCCc2ccccc2)c(O)c2ccccc21,–,–,–,–,–,–
COc1ccc(C(=O)C2CCCN(Cc3cccn3-c3nccs3)C2)cc1F (centres undefined),–,–,-84,23µM,21µM,?
COc1cc(NC(=O)CCc2nnc3ccc(N4CCCCC4)nn23)cc(OC)c1OC,–,–,–,–,–,–
CCN1CCC(N(Cc2ccc(F)cc2)C(=O)Nc2cccc(C(F)(F)F)c2)CC1,–,–,·,16.4µM,16.4µM,?
COc1cc(/C=C2\CCC/C(=C\c3ccc(O)c(OC)c3)C2=O)ccc1O,10µM!,–,-94.7,7.08µM,8.2µM,?
Cc1ccccc1OCC(=O)NNC(=O)C1CCN(c2ncnc3sc(C)c(C)c23)CC1,–,·,–,23.1µM,25.9µM,?
CCN(CC)CCNC(=O)c1c(C)oc2ncn(C)c(=O)c12,–,–,·,–,–,–
Cc1cccc2c1NC(=O)C21OCC(CO)([N+](=O)[O-])CO1 (centres undefined),–,·,–,?,?,–
COC(=O)c1cc(C(=O)Nc2nc3ccccc3[nH]2)cc([N+](=O)[O-])c1,–,–,–,–,23µM,–
Cn1c(=O)c(N)c2c3c(c(Br)ccc31)C(=O)c1ccccc1-2,–,–,–,?,?,–
COc1ccc(CCNC(=O)C2c3ccccc3C(=O)N2Cc2ccccc2)cc1OC (centres undefined),–,–,·,–,?,?
CCc1ccc(-c2cc(C(F)(F)F)n3nc(C(=O)Nc4c(C)nn(Cc5ccccc5C)c4C)cc3n2)s1,–,–,–,18µM,16µM,–
SMILES,HepG2 tox,TDP1 inh,IL1B secr inh,DT40 TDP1 CPT,DT40 TDP1 no CPT,TGFb inhibitor
CCOc1ccc(N2C(=O)S/C(=C\c3ccc(O)c(OCC)c3)C2=O)cc1,–,·,-53.0,–,16.4µM,–
CCNc1nc2c(c(=O)n(C)c(=O)n2C)n1Cc1ccc(Cl)cc1,–,·,–,3.66µM,6.51µM,?
COc1ccc(C2CC(=O)c3c([nH]c(C(=O)OCc4ccccc4)c3C)C2)cc1 (centres undefined),–,–,·,11.6µM,?,–
CC1CN(c2ncnc3c2oc2ccccc23)CC(C)O1 (centres undefined),–,–,–,?,21µM,–
COc1ccc(NC(=O)CCN2CCN(c3cccc(Cl)c3)CC2)cc1,–,–,·,?,?,–
O=C(CSc1nc2ccccc2c2nc(-c3ccccc3)nn12)Nc1ccc(Br)cc1,–,–,·,–,–,–
OCCNc1c2ccccc2nc2c(F)c(F)c(F)c(F)c12,–,–,-93,2.1µM,2.3µM,–
Cc1c(NC(=S)NC(=O)c2ccc(-c3ccc(Cl)cc3)o2)cccc1C(=O)O,–,–,–,–,–,–
CC[N+]1(CC)CC2=Cc3c(ccc4ccccc34)C(C)C2C1 (centres undefined),–,–,–,5.8µM,13µM,–
COc1ccc(CCNC(=O)c2cc([C@@H](NC(=O)OC(C)(C)C)C(C)C)sc2N)cc1OC,·,·,?,16.4µM,18.4µM,·
Cc1ccc(NC(=O)CC2SC(=O)NC2=O)cc1 (centres undefined),–,–,–,2.6µM,5.8µM,–
O=C(O)c1ccc(N2CCCCS2(=O)=O)cc1,–,–,–,–,–,–
Cc1ccc(NC(=S)NC(=O)c2ccccc2)cc1NC(=S)NC(=O)c1ccccc1,–,–,–,–,?,–
N#Cc1ccc(S(=O)(=O)N2CCN(S(=O)(=O)c3ccc4c(c3)OCCO4)CC2)cc1,·,–,·,·,·,·
COc1ccc(C2CC(=O)c3cc(-c4nc(-c5cccc(Cl)c5)cs4)c(=O)[nH]c3C2)cc1 (centres undefined),–,–,·,–,–,–
COC(=O)/C=C1\N/C(=N\c2nc(C)cc(C)n2)N(c2ccccc2)C1=O,–,–,–,–,–,–
Cc1nc2cccnc2n1C1CCN(C(=O)Nc2ccccc2)CC1,–,–,·,–,–,–
O=C(CCNC(=O)c1ccc(Cl)cc1)Nc1cc(C(F)(F)F)ccc1N1CCOCC1,–,·,–,25.9µM,23.1µM,–
